Results on 30 compounds are retold here after publication PMC11995724, “Antibiotic target discovery by integrated phenotypic and activity-based profiling of electrophilic fragments” (Cell chemical biology, 2025).

Among all 3,200 compounds or so, about 110 (3.4%) showed an effect of 50% or more. Shown is part of a subset that was picked to be rich in strong results.

The test concerns T1, V. cholerae SAD30.
T1 construct: SAD30
Details: species or system S. aureus MSSA476 (TSB) or V. cholerae SAD30 (LB); 384-well bacterial growth screen at 25 uM, OD600 relative to DMSO control. The note with it: relative growth, OD600, LB; 25 µM; inhibitor.
For `COc1ccc(C=C(C#N)C(=O)Nc2ccc(Cl)c(Cl)c2)cc1` [8-C03, 2-cyano-N-(3,4-dichlorophenyl)-3-(4-methoxyphenyl)prop-2-enamide], the “% of control remaining” value is reported as 89.395%.

On to `Cl.O=C(CCl)c1ccncc1` [10-M09, 2-chloro-1-(pyridin-4-yl)ethan-1-one hydrochloride], for which the “% of control remaining” value is reported as -0.1559%.

For the compound `Cc1cc(C(=O)O)ccc1N1C(=O)C=CC1=O` [10-G22, 4-(2,5-dioxo-2,5-dihydro-1H-pyrrol-1-yl)-3-methylbenzoic acid], the “% of control remaining” value was found to be 102.864%.

As for `CCOC(=O)C(C#N)=Cc1ccc(N2C(=O)C=CC2=O)cc1` [10-N11, ethyl 2-cyano-3-[4-(2,5-dioxo-2,5-dihydro-1H-pyrrol-1-yl)phenyl]prop-2-enoate], the “% of control remaining” value came to 96.6297%.

Turning to `CC(C)CC(=O)Nc1ccc(C(=O)CCl)cc1` [10-N06, N-[4-(2-chloroacetyl)phenyl]-3-methylbutanamide], the “% of control remaining” value was determined as 76.8362%.

`O=C(CCl)N(Cc1ccccc1)Cc1ccc(F)cc1` [5-I06, N-benzyl-2-chloro-N-[(4-fluorophenyl)methyl]acetamide]: the “% of control remaining” value was determined as 81.2021%.

Turning to `O=C(NC1CC1)C1(C(=O)N2CCSSCC2)CCC1` [10-B21, N-cyclopropyl-1-(1,2,5-dithiazepane-5-carbonyl)cyclobutane-1-carboxamide], the “% of control remaining” value turned out to be 104.89%.

For `Cc1cc(=O)[nH]c(-c2cccc(NC(=O)C(C#N)=Cc3ccco3)c2)n1` [8-B10, 2-cyano-3-(furan-2-yl)-N-[3-(4-methyl-6-oxo-1,6-dihydropyrimidin-2-yl)phenyl]prop-2-enamide], the “% of control remaining” value was 79.4697%.

Turning to `CC(C)NC(=O)C(C#N)=Cc1ccc(C(F)(F)F)cc1` [8-L13, 2-cyano-N-(propan-2-yl)-3-[4-(trifluoromethyl)phenyl]prop-2-enamide], the “% of control remaining” value was determined as 68.3209%.

As to `Cl.O=C(CCl)c1ccncc1F` [10-I09, 2-chloro-1-(3-fluoropyridin-4-yl)ethan-1-one hydrochloride], the “% of control remaining” value was found to be 0%.

Regarding `CC(Cl)C(=O)N1CCN(Cc2cc(=O)n3ccsc3n2)CC1` (stereo not drawn) [6-P17, 7-{[4-(2-chloropropanoyl)piperazin-1-yl]methyl}-5H-[1,3]thiazolo[3,2-a]pyrimidin-5-one], the “% of control remaining” value turned out to be 97.5258%.

On to `C=CC(=O)NCCCc1conc1C` [2-N13, N-[3-(3-methyl-1,2-oxazol-4-yl)propyl]prop-2-enamide], for which the “% of control remaining” value is given as 87.88%.

In the case of `C=CC(=O)NCC(c1c(F)cccc1F)N1CC(C)OC(C)C1` (stereo not drawn) [1-I13, N-[2-(2,6-difluorophenyl)-2-(2,6-dimethylmorpholin-4-yl)ethyl]prop-2-enamide], the “% of control remaining” value worked out at 82.5112%.

With `C=CC(=O)N1CCC(C(=O)N(C)Cc2ccon2)CC1` [2-I14, N-methyl-N-[(1,2-oxazol-3-yl)methyl]-1-(prop-2-enoyl)piperidine-4-carboxamide], the “% of control remaining” value came out at 86.7992%.

As to `C=CC(=O)N1CCC(C(=O)Nc2ccccc2NS(C)(=O)=O)CC1` [3-C06, N-(2-methanesulfonamidophenyl)-1-(prop-2-enoyl)piperidine-4-carboxamide], the “% of control remaining” value is given as 107.793%.

`Cc1nc(C)c(C(=O)CCl)o1` [10-N08, 2-chloro-1-(2,4-dimethyl-1,3-oxazol-5-yl)ethan-1-one]: the “% of control remaining” value came to 41.4572%.

Consider `C=CC(=O)NCc1cscn1` [1-I07, N-[(1,3-thiazol-4-yl)methyl]prop-2-enamide], for which the “% of control remaining” value worked out at 90.1345%.

For the compound `COc1ccc(NC(=O)CCl)c([N+](=O)[O-])c1` [4-I21, 2-chloro-N-(4-methoxy-2-nitrophenyl)acetamide], the “% of control remaining” value was 107.311%.

Regarding `CC(C)NC(=O)C(C#N)=Cc1c(Cl)nc2ccccn12` [9-A11, 3-{2-chloroimidazo[1,2-a]pyridin-3-yl}-2-cyano-N-(propan-2-yl)prop-2-enamide], the “% of control remaining” value is listed as 91.8423%.

For `CC(=O)N1c2ccc(C(=O)CCl)cc2CC1C` (stereo not drawn) [10-I20, 1-(1-acetyl-2-methyl-2,3-dihydro-1H-indol-5-yl)-2-chloroethan-1-one], the “% of control remaining” value was 84.473%.

For the compound `C=CC(=O)N(CCO)c1ccc(C(=O)O)cc1` [1-M10, 4-[N-(2-hydroxyethyl)prop-2-enamido]benzoic acid], the “% of control remaining” value is reported as 88.6398%.

`O=C(CCl)Cc1cc(Cl)cc(Cl)c1` [10-I15, 1-chloro-3-(3,5-dichlorophenyl)propan-2-one]: the “% of control remaining” value was determined as 20.7286%.

In the case of `Cc1cc(C(=O)CCl)c(C)n1CCc1ccc(F)cc1` [10-G14, 2-chloro-1-{1-[2-(4-fluorophenyl)ethyl]-2,5-dimethyl-1H-pyrrol-3-yl}ethan-1-one], the “% of control remaining” value is reported as 97.7206%.

On to `CCc1ccc(CC)c(C(=O)CCl)c1` [10-H14, 2-chloro-1-(2,5-diethylphenyl)ethan-1-one], for which the “% of control remaining” value is listed as 95.8504%.

Consider `CC(C#N)Oc1ccc(C=C(C#N)C(=O)Nc2ccccc2Cl)cc1` (stereo not drawn) [9-E05, N-(2-chlorophenyl)-2-cyano-3-[4-(1-cyanoethoxy)phenyl]prop-2-enamide], for which the “% of control remaining” value came to 89.259%.

As to `O=C(CCl)c1ccc(Oc2ccccc2)cc1` [10-G20, 2-chloro-1-(4-phenoxyphenyl)ethan-1-one], the “% of control remaining” value is listed as 25.2484%.

In the case of `C=CC(=O)N1CCCCC1c1nc2ccccc2n1C` (stereo not drawn) [3-F04, 1-[2-(1-methyl-1H-1,3-benzodiazol-2-yl)piperidin-1-yl]prop-2-en-1-one], the “% of control remaining” value was determined as 96.3242%.

Regarding `COc1ccc(C2CCCN2C(=O)CCl)c(OC)c1` (stereo not drawn) [4-P22, 2-chloro-1-[2-(2,4-dimethoxyphenyl)pyrrolidin-1-yl]ethan-1-one], the “% of control remaining” value is 115.247%.

Regarding `Cn1cc(C(=O)CCl)nn1` [10-M19, 2-chloro-1-(1-methyl-1H-1,2,3-triazol-4-yl)ethan-1-one], the “% of control remaining” value came to 0%.

Take `Cc1cc(C(=O)CCl)c(C)n1-c1cccc(Cl)c1` [10-N18, 2-chloro-1-[1-(3-chlorophenyl)-2,5-dimethyl-1H-pyrrol-3-yl]ethan-1-one]: the “% of control remaining” value is given as 92.4216%.
